From PubChem BioAssay (EPA / NIEHS)
Several values for one entry are separate records, joined by “and”; a condition that tells them apart may be missing. Equal values may be shown once. Activity calls are given as the source filed them. Rule for the calls: active = hit-call score of the fitted dose curve at least 0.9, where 1 is the maximum; inactive = score below 0.9.

molecular target: Nuclear respiratory factor 1 (Homo sapiens) (UniProt Q16656); experiment: ATG_NRF1_CIS: Attagene CIS-FACTORIAL HepG2 Assay for human Nuclear Respiratory Factor 1 (NRF1) Orphan Gene (AID 2282987); details: HepG2 NRF1 cis-element reporter, Attagene multiplex; actives raise or lower the signal
Method in brief: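 Fluorescence intensity of labelled reporter cDNA fragments, resolved by capillary electrophoresis, served as readout for NRF1 cis-element activity. Transiently transfected HepG2 cells were dosed for 24 hours; activity in either direction was fitted against DMSO negative control.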

Chain of Nuclear respiratory factor 1 (Homo sapiens) (Q16656 whole entry, looked up, the tested form may be a part): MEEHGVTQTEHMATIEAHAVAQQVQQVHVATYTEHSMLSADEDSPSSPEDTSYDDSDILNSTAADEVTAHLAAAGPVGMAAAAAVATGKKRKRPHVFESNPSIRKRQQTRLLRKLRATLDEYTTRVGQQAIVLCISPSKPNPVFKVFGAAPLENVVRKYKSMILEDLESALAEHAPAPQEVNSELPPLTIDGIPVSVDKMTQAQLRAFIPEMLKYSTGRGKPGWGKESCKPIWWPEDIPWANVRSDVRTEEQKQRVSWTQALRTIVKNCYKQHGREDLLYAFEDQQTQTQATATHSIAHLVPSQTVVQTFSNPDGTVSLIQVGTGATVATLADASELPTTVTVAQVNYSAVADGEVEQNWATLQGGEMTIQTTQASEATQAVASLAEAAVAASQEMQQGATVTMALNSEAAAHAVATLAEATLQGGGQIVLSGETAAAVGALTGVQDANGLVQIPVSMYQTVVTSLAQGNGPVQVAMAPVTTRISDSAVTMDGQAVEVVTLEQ

Row | Structure (SMILES) | outcome
1 | CCOc1cc(Oc2ccc(C(F)(F)F)cc2Cl)ccc1[N+](=O)[O-] | inactive
2 | Cc1ccc(-c2c(Cl)nc(C#N)n2S(=O)(=O)N(C)C)cc1 | inactive
3 | CC(Oc1ccc(Cl)cc1Cl)C(=O)O (stereo not given) | inactive
4 | Fc1ccc(Oc2ccnc3cc(Cl)cc(Cl)c23)cc1 | inactive

tested on: not listed separately; experiment: ATG_NFI_CIS: Attagene CIS-FACTORIAL HepG2 Assay for human Nuclear Factor I (NFI) (AID 2282989); details: HepG2 cis-regulatory reporter, NFI response element transcription; actives raise or lower the signal
Method in brief: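 Transient MRTU transfection of HepG2 → 24 h chemical dosing → total RNA, oligo(dT) RT → PCR, 6-FAM primer extension, HpaI cut → capillary electrophoresis. Endpoint fitted bidirectionally relative to DMSO.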

Row | Structure (SMILES) | AC50 | outcome
5 | CCc1nn(C)c(C(=O)NCc2ccc(C(C)(C)C)cc2)c1Cl | 0.353 µM (active) | 
6 | CCOC(=O)CC(SP(=S)(OC)OC)C(=O)OCC (stereo not given) |  | inactive
7 | C=CCC1=C(C)[C@@H](OC(=O)[C@@H]2[C@@H](C=C(C)C)C2(C)C)CC1=O |  | inactive
8 | CC(C)C1(C)N=C(c2nc3ccccc3cc2C(=O)O)NC1=O (stereo not given) |  | inactive
9 | COP(N)(=O)SC (stereo not given) |  | inactive
10 | Oc1ccccc1-c1ccccc1 |  | inactive
11 | CS/C(C)=N/OC(=O)N(C)SN(C)C(=O)O/N=C(\C)SC |  | inactive
12 | CCCCC(CC)COC(=O)c1ccccc1C(=O)OCC(CC)CCCC (stereo not given) |  | inactive
13 | CCNc1nc(Cl)nc(NCC)n1 |  | inactive
14 | O=C(Nc1ccccc1)Nc1ccnc(Cl)c1 |  | inactive
15 | CCCCNC(=O)n1c(NC(=O)OC)nc2ccccc21 |  | inactive
16 | CCOC(=O)C(Cl)Cc1cc(-n2nc(C)n(C(F)F)c2=O)c(F)cc1Cl (stereo not given) |  | inactive
17 | O=C(O)c1nc(Cl)ccc1Cl |  | inactive
18 | COc1nc(C)nc(NC(=O)NS(=O)(=O)c2ccccc2Cl)n1 |  | inactive
19 | CN(C)C(=S)SSC(=S)N(C)C |  | inactive
20 | C#CCOS(=O)OC1CCCCC1Oc1ccc(C(C)(C)C)cc1 (stereo not given) |  | inactive
21 | CNC(=S)S |  | inactive
22 | N#Cc1cc(Br)c(O)c(Br)c1 | 10.8 µM (active) | 
23 | CCON=C(CC)C1=C(O)CC(c2c(C)cc(C)cc2C)CC1=O (stereo not given) |  | inactive
24 | O=C(O)COc1nc(Cl)c(Cl)cc1Cl |  | inactive
25 | Cc1c(F)c(F)c(COC(=O)C2C(/C=C(\Cl)C(F)(F)F)C2(C)C)c(F)c1F (stereo not given) |  | inactive
26 | CC1=C(C(=O)Nc2ccccc2)SCCO1 |  | inactive
27 | COP(=S)(OC)Oc1nc(Cl)c(Cl)cc1Cl |  | inactive
28 | CCOc1cc(Oc2ccc(C(F)(F)F)cc2Cl)ccc1[N+](=O)[O-] |  | inactive
29 | Cc1ccc(-c2c(Cl)nc(C#N)n2S(=O)(=O)N(C)C)cc1 |  | inactive
30 | CC(Oc1ccc(Cl)cc1Cl)C(=O)O (stereo not given) |  | inactive
31 | Fc1ccc(Oc2ccnc3cc(Cl)cc(Cl)c23)cc1 |  | inactive

molecular target: Myc proto-oncogene protein (Homo sapiens) (UniProt P01106); experiment: ATG_Myc_CIS: Attagene CIS-FACTORIAL HepG2 Assay for human Myelocytomatosis (Myc) Proto-Oncogene Transcription Factor (AID 2282990); details: HepG2, Attagene cis-reporter transcription factor activity; actives raise or lower the signal
Method in brief: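 HepG2, transient MRTU transfection (cis promoters, endogenous TFs); 24 h dosing; TriZol RNA → oligo(dT) RT → PCR → 6-FAM primer extension → HpaI cut → CE. Bidirectional fit vs DMSO.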

Chain of Myc proto-oncogene protein (Homo sapiens) (P01106 whole entry, looked up): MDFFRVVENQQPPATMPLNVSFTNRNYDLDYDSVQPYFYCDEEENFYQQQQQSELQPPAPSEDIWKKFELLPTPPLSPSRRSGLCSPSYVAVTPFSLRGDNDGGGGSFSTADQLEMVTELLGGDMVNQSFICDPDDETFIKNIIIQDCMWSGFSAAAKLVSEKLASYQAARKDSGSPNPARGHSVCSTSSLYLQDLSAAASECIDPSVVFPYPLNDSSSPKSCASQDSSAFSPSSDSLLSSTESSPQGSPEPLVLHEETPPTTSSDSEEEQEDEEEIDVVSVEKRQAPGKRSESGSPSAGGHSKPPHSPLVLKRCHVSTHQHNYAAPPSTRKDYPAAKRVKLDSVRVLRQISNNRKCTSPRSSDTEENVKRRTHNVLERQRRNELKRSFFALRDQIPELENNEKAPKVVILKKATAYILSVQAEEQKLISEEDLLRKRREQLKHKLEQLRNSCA

Row | Structure (SMILES) | outcome
32 | CCc1nn(C)c(C(=O)NCc2ccc(C(C)(C)C)cc2)c1Cl | inactive
33 | COP(N)(=O)SC (stereo not given) | inactive
34 | O=C(Nc1ccccc1)Nc1ccnc(Cl)c1 | inactive
35 | C#CCOS(=O)OC1CCCCC1Oc1ccc(C(C)(C)C)cc1 (stereo not given) | inactive
36 | CC1=C(C(=O)Nc2ccccc2)SCCO1 | inactive
37 | COP(=S)(OC)Oc1nc(Cl)c(Cl)cc1Cl | inactive
38 | CC(Oc1ccc(Cl)cc1Cl)C(=O)O (stereo not given) | inactive

tested on: not listed separately; experiment: ATG_NF_kB_CIS: Attagene CIS-FACTORIAL HepG2 Assay for human Nuclear Factor Kappa B (NF-kB) (AID 2282991); details: HepG2 Attagene cis-factorial NF-kB reporter mRNA; actives raise or lower the signal
Method in brief: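 Endogenous transcription factor activity in HepG2 was captured via cis-regulated reporter constructs; after 24 h dosing, reporter mRNA was reverse-transcribed, amplified, fluorescently labelled and sized by capillary electrophoresis, with activity fitted bidirectionally relative to DMSO.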

Row | Structure (SMILES) | AC50 | outcome
39 | CCc1nn(C)c(C(=O)NCc2ccc(C(C)(C)C)cc2)c1Cl | 0.709 µM (active) | 
40 | CCOC(=O)CC(SP(=S)(OC)OC)C(=O)OCC (stereo not given) |  | inactive
41 | C=CCC1=C(C)[C@@H](OC(=O)[C@@H]2[C@@H](C=C(C)C)C2(C)C)CC1=O |  | inactive
42 | CC(C)C1(C)N=C(c2nc3ccccc3cc2C(=O)O)NC1=O (stereo not given) |  | inactive
43 | COP(N)(=O)SC (stereo not given) |  | inactive
44 | CS/C(C)=N/OC(=O)N(C)SN(C)C(=O)O/N=C(\C)SC |  | inactive
45 | CCCCC(CC)COC(=O)c1ccccc1C(=O)OCC(CC)CCCC (stereo not given) |  | inactive
46 | O=C(Nc1ccccc1)Nc1ccnc(Cl)c1 | 30.1 µM (active) | 
47 | CCCCNC(=O)n1c(NC(=O)OC)nc2ccccc21 |  | inactive
48 | CCOC(=O)C(Cl)Cc1cc(-n2nc(C)n(C(F)F)c2=O)c(F)cc1Cl (stereo not given) |  | inactive
49 | CN(C)C(=S)SSC(=S)N(C)C |  | inactive
50 | C#CCOS(=O)OC1CCCCC1Oc1ccc(C(C)(C)C)cc1 (stereo not given) |  | inactive
51 | CNC(=S)S |  | inactive
52 | N#Cc1cc(Br)c(O)c(Br)c1 |  | inactive
53 | CCON=C(CC)C1=C(O)CC(c2c(C)cc(C)cc2C)CC1=O (stereo not given) |  | inactive
54 | O=C(O)COc1nc(Cl)c(Cl)cc1Cl |  | inactive
55 | Cc1c(F)c(F)c(COC(=O)C2C(/C=C(\Cl)C(F)(F)F)C2(C)C)c(F)c1F (stereo not given) |  | inactive
56 | CCOc1cc(Oc2ccc(C(F)(F)F)cc2Cl)ccc1[N+](=O)[O-] |  | inactive
57 | Cc1ccc(-c2c(Cl)nc(C#N)n2S(=O)(=O)N(C)C)cc1 |  | inactive
58 | CC(Oc1ccc(Cl)cc1Cl)C(=O)O (stereo not given) |  | inactive

tested on: not listed separately; experiment: ATG_NRF2_ARE_CIS: Attagene CIS-FACTORIAL HepG2 Assay for human Nuclear Factor Erythroid 2 Related Factor 2 (NFR2) response to Antioxidant Response Elements (ARE) (AID 2282992); details: HepG2 Attagene ARE/NRF2 reporter, transcription factor activity; actives raise or lower the signal;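 for AC50: reporter mRNA level measured by RT-PCR and capillary electrophoresis fluorescence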
Method in brief: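 Fluorescence intensity of reporter-specific cDNA fragments, separated by capillary electrophoresis, reflects mRNA induction in transfected HepG2 cells at 24 h. Activity is fitted bidirectionally, DMSO serving as baseline.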

Row | Structure (SMILES) | AC50 | outcome
59 | CCc1nn(C)c(C(=O)NCc2ccc(C(C)(C)C)cc2)c1Cl | 0.214 µM (active) | 
60 | CCOC(=O)CC(SP(=S)(OC)OC)C(=O)OCC (stereo not given) | 25.1 µM (active) and 19.6 µM (active) | 
61 | C=CCC1=C(C)[C@@H](OC(=O)[C@@H]2[C@@H](C=C(C)C)C2(C)C)CC1=O | 2.64 µM (active) | 
62 | CC(C)C1(C)N=C(c2nc3ccccc3cc2C(=O)O)NC1=O (stereo not given) |  | inactive
63 | COP(N)(=O)SC (stereo not given) |  | inactive
64 | Oc1ccccc1-c1ccccc1 | 32.7 µM (active) and 26.2 µM (active) | 
65 | CS/C(C)=N/OC(=O)N(C)SN(C)C(=O)O/N=C(\C)SC |  | inactive
66 | CCCCC(CC)COC(=O)c1ccccc1C(=O)OCC(CC)CCCC (stereo not given) |  | inactive
67 | CCNc1nc(Cl)nc(NCC)n1 |  | inactive
68 | O=C(Nc1ccccc1)Nc1ccnc(Cl)c1 | 13.7 µM (active) | 
69 | CCCCNC(=O)n1c(NC(=O)OC)nc2ccccc21 |  | inactive
70 | CCOC(=O)C(Cl)Cc1cc(-n2nc(C)n(C(F)F)c2=O)c(F)cc1Cl (stereo not given) |  | inactive
71 | O=C(O)c1nc(Cl)ccc1Cl |  | inactive
72 | COc1nc(C)nc(NC(=O)NS(=O)(=O)c2ccccc2Cl)n1 |  | inactive
73 | CN(C)C(=S)SSC(=S)N(C)C |  | inactive
74 | C#CCOS(=O)OC1CCCCC1Oc1ccc(C(C)(C)C)cc1 (stereo not given) | 1.19 µM (active) | 
75 | CNC(=S)S | 26.7 µM (active) and 17.6 µM (active) | 
76 | N#Cc1cc(Br)c(O)c(Br)c1 | 26.7 µM (active) | 
77 | CCON=C(CC)C1=C(O)CC(c2c(C)cc(C)cc2C)CC1=O (stereo not given) |  | inactive
78 | O=C(O)COc1nc(Cl)c(Cl)cc1Cl | 19.1 µM (active) | 
79 | Cc1c(F)c(F)c(COC(=O)C2C(/C=C(\Cl)C(F)(F)F)C2(C)C)c(F)c1F (stereo not given) |  | inactive
80 | CC1=C(C(=O)Nc2ccccc2)SCCO1 | 16.6 µM (active) | 
81 | COP(=S)(OC)Oc1nc(Cl)c(Cl)cc1Cl | 26.2 µM (active) | 
82 | CCOc1cc(Oc2ccc(C(F)(F)F)cc2Cl)ccc1[N+](=O)[O-] | 13.7 µM (active) | 
83 | Cc1ccc(-c2c(Cl)nc(C#N)n2S(=O)(=O)N(C)C)cc1 | 6.65 µM (active) | 
84 | CC(Oc1ccc(Cl)cc1Cl)C(=O)O (stereo not given) |  | inactive
85 | Fc1ccc(Oc2ccnc3cc(Cl)cc(Cl)c23)cc1 | 3.83 µM (active) | 
